Screens: PubChem, National Center for Advancing Translational Sciences (NCATS)
Most compounds without a hit are left out; they make up all but 19% or so of the library.
IL1B secr inh – inhibitors of inflammasome signaling (IL-1 beta secretion); THP-1 LPS/ATP IL-1B secretion, AlphaLISA, 16 h; hits give low values; activity change, % at 57.5 µM; 360,000 tested, 4.7% active; AID 743279; in the data active = activity change below about -50%; inconclusive = mostly about -30% to -49%
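Secreted IL-1B measured by AlphaLISA bead assay after 16 h compound exposure of THP-1 cells; compounds (final up to 57.5 uM) added 1 h before LPS (250 ng/mL) and ATP (1.25 mM) stimulation; lower signal means less secretion.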
DT40 TDP1 no CPT – qHTS for Inhibitors of human tyrosyl-DNA phosphodiesterase 1 (TDP1): qHTS in cells in absence of CPT; DT40 Tdp1-/- hTDP1 cells, no CPT, ATP luminescence, 48 h; Potency, µM (titrated, usually from 46.2 µM), inactives show at the top dose activity change, negative = growth inhibition, usual class: inhibitors; 420,000 tested, 15% active; AID 686978, 2013; also: potency is read from the fitted curve at half-maximal effect; nearly all actives have a fitted effect of over 55% in size
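Luminescent ATP content (CellTiter-Glo) served as the growth readout. Knockout chicken DT40 cells expressing human TDP1 were exposed to compounds without camptothecin for a minimum 48 hr at 37 °C.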
HT1080 IDH1KD tx – toxicity to HT-1080 IDH1 knockdown cells (counter line); HT-1080 IDH1 knockdown viability, ATP luminescence, 48 h; AID 686971; Potency, µM (top dose mostly 46.1 µM), without a hit: at the top dose activity, negative = toxicity, usual class: cytotoxic; 360,000 tested, 2% active;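 also: potency is read from the fitted curve at half-maximal effect; 0% = DMSO wells and -100% = cell-free medium wells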
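Viability of IDH1-knockdown HT-1080 fibrosarcoma cells was assessed by CellTiter-Glo after 48 h at 37 °C with titrated compound; concentration-effect curves were classified by fit quality and response size.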
DT40 TDP1 CPT – growth inhibition of DT40 Tdp1-/-;hTDP1 cells with camptothecin (screen for TDP1 inhibitors) | chicken DT40 Tdp1-/-;hTDP1 cells + 20 nM CPT, ATP luminescence, 48 h | Potency, µM (titrated, usually from 46.2 µM), for inactives: at the highest dose activity change, negative = growth inhibition, usual class: inhibitors | 420,000 tested, 12% active | AID 686979; also: potency is read from the fitted curve at half-maximal effect; nearly all actives have a fitted effect of over 55% in size
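Cell growth measured by CellTiter-Glo luminescence after a minimum 48 h, 37 C compound exposure with 20 nM CPT in Tdp1-knockout DT40 cells stably expressing hTDP1, seeded 400/well; qHTS titration format.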
HT1080-NT tox – kills 2HG-producing HT-1080-NT fibrosarcoma cells | HT-1080-NT fibrosarcoma viability, CellTiter-Glo ATP luminescence, 48 h | Potency, µM (top dose mostly 46.1 µM), without a hit: at the highest dose activity, negative = less viability, hits mostly cytotoxic | AID 686970 | 360,000 tested, 1.6% active;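 also: NT is the 2HG producing partner of a matched IDH1 knockdown line; potency is read from the fitted curve at half-maximal effect; 0% = DMSO-treated cells and -100% = media-only wells without cells; nearly all actives have a fitted effect of over 55% in size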
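Luminescent CellTiter-Glo readout after 48 hours of compound exposure at 37 degrees C defined viability of HT-1080-NT cells. Activity was normalized to DMSO wells and cell-free media wells; concentration-response curves were fitted and assigned curve classes.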
* marks the source's active call; other numbers are inactive results; ? = inconclusive; . = no result given; ! = not confirmed by another sample; [ ] = dose if it differs, or a comment. Unless noted, calls follow the shape of the dose curve; as a rule, active = well fitted curve in the direction sought with a large enough effect; inconclusive = small, poorly fitted or top-dose-only effect, or another doubt; inactive = no such curve, though single readings can be large; an effect the other way counts as inactive or inconclusive. Unless noted, % is scaled to controls: 0 for no effect and ±100 for the full control effect.

SMILES | IL1B secr inh | DT40 TDP1 no CPT | HT1080 IDH1KD tx | DT40 TDP1 CPT | HT1080-NT tox
CCOc1ccc(CN(CCc2ccc3c(c2)OCO3)Cc2cccc(Br)c2)cc1 | . | ? | . | 2.1µM* | .
COC(=O)C(=O)N1CC2(C)CNCC(C)(C1)C2=O | 12 | -18% | 18% | 4% | 8%
O=C1CN=C(c2cc([N+](=O)[O-])ccc2Cl)c2cc([N+](=O)[O-])ccc2N1 | -12 | -19% | -17% | 0% | 0%
COc1cc(OC)c(OC)cc1CNCCc1cccc(F)c1 | -17 | ? | 0% | -27% | -9%
O=C(Nc1cc2c(cc1C(=O)c1ccc(Br)cc1)OCCO2)c1ccc(Cl)cc1 | . | ? | . | 23µM* | .
CN1CCN(c2cc(N3CCCC3)c([N+](=O)[O-])cc2F)CC1 | ? | ? | -6% | -26% | -6%
COc1cc(C2C(C#N)=C(N)Oc3cc(O)ccc32)cc(OC)c1OC (centres undefined) | 20 | 1µM* | ? | 1µM* | 0.56µM*
CC12CCC(=O)C=C1CCC1C2CCC2(C)C(O)CCC12 (centres undefined) | -16 | ? | -3% | 23µM* | 5%
COc1cccc(NC(=O)C2CCN(S(=O)(=O)c3cc(-c4noc(C)n4)ccc3C)CC2)c1 | . | 18µM* | . | 18µM* | .
Cc1c(C)c2ccc(OCC(=O)N3CCC(C(=O)O)(c4ccccc4)CC3)c(C)c2oc1=O | 35 | 6% | 14% | 19% | 12%
CC1=C2CCC3C(CCC4=CC(=O)CCC43C)C2CC1 (centres undefined) | -16 | 29µM* | -1% | ? | -10%
NCC(=O)c1ccc(Br)cc1 | . | 5% | . | 13% | .
CCOc1ccccc1N=C1SCCCN1C | -1 | -22% | -12% | -27% | 10%
COC(=O)C1=C(c2ccc(-c3ccccc3)c(F)c2)C[C@@H]2CC[C@H]1N2C(=O)NCCOc1ccccc1Cl | ? | ? | -17% | ? | -25%
CN1C(=O)C(O)N=C(c2ccccc2)c2ccccc21 (centres undefined) | 10 | 15% | 0% | -10% | 1%
Cc1ccc(C(C)C)c(OCCn2c(=O)oc3ccccc32)c1 | -3 | ? | -9% | 29µM* | -3%
COC(=O)C1=C(c2ccc(F)cc2F)C[C@@H]2CC[C@H]1N2C(=O)NCc1ccc(F)cc1 | -6 | ? | 0% | ? | -1%
CCCCCCN=C(C)c1c(O)n(CCCC)c(=O)[nH]c1=O | -10 | ? | 11% | ? | 0%
S=C(N1CCCCCC1)N1CC1 | 6 | -7% | 0% | 2% | -2%
N#CC(C#N)=Cc1ccc(N2CCCC2)cc1 | 1 | ? | -4% | -29% | -3%
C[C@]12CC[C@H]3[C@@H](CCC4=CC(=O)CC[C@@]43C)[C@@H]1CC[C@@H]2O | -21 | -24% | -4% | -22% | ?
O=C(CF)N(O)c1ccc(C=Cc2ccccc2)cc1 | -28 | 0.026µM* | ? | 0.13µM* | -22%
N#CC(C#N)=NNc1ccc(S(=O)(=O)N2CCCC2)cc1 | -26 | 16µM* | 1% | ? | -2%
O=C1NC2C(O)C(O)C(O)C(O)C2c2cc3c(c(O)c21)OCO3 (centres undefined) | -103* | 0.073µM* | 0.23µM* | 0.16µM* | 0.46µM*
COC(=O)C1=C(c2ccc(F)cc2OCc2ccccc2)C[C@@H]2CC[C@H]1N2C(=O)N1CCC(O)CC1 | -13 | ? | 2% | ? | 3%
SMILES | IL1B secr inh | DT40 TDP1 no CPT | HT1080 IDH1KD tx | DT40 TDP1 CPT | HT1080-NT tox
Cc1ccc(-n2nc3c(N4CCC(C(=O)NCc5ccccc5Cl)CC4)nnc(C)c3c2C)cc1 | . | 5.8µM* | . | 15µM* | .
O=c1oc2ccccc2c(O)c1C(c1ccccn1)c1c(O)c2ccccc2oc1=O | 41 | 4% | 0% | -1% | -2%
CCOC(=O)C1C2NC(=O)N(Cc3ccccc3)C1(C)Oc1c(OC)cccc12 (centres undefined) | 22 | -15% | -1% | -18% | 0%
COc1ccc(C(=O)C2CCCN(CC3CCCCC3)C2)cc1OC (centres undefined) | -11 | ? | 8% | ? | 1%
COc1cccc(CN(C)C(=O)c2cccc(S(=O)(=O)N3CCN(c4ccccc4)CC3)c2)c1 | -14 | 7.3µM* | -21% | 12µM* | -14%
CC(=O)c1c(C)n(CCCOC(C)C)c2ccc(O)cc12 | 0 | -6% | -16% | -19% | -7%
C=CCN1CC[C@@]23c4c5ccc(O)c4O[C@H]2/C(=N\N=C2/CC[C@@]4(O)[C@H]6Cc7ccc(O)c8c7[C@@]4(CCN6CC=C)[C@@H]2O8)CC[C@]3(O)[C@@H]1C5 | . | 30µM* | . | ? | .
CCCS(=O)(=O)N1CCCC(C(=O)N2CCC3(CC2)OCCO3)C1 (centres undefined) | -11 | -1% | 16% | -12% | 18%
COc1cc(C(CN)CC(=O)O)ccc1O (centres undefined) | 12 | 1% | 12% | -8% | 5%
O=C1CN=C(c2ccccc2)c2ccccc2N1Cc1ccc(C(F)(F)F)cc1 | 5 | ? | -28% | 22µM* | 7%
CCOc1cc(C2NCc3ccccc3-n3cccc32)ccc1O (centres undefined) | -57* | ? | -6% | 23µM* | -11%
CCCCn1c(=O)c(C(=O)NCc2ccc(Cl)cc2)c(O)c2ccccc21 | 69 | ? | 5% | -87% | 15%
CN1CC(C(=O)c2ccc(Cl)cc2)C(c2ccc(N(C)C)cc2)C1 (centres undefined) | ? | ? | -1% | 21µM* | 0%
C[n+]1c(-c2ccccc2)c2cc(N)ccc2c2ccc(N)cc21 | 0 | 0.16µM* | 1.3µM* | 0.52µM* | 6.5µM*
Cc1cccc(OCC(=O)N2CCN(CCc3ccccn3)CC2)c1 | . | -4% | . | -13% | .
